Screens (PubChem)
aDG glyco act = increases alpha dystroglycan glycosylation | Pro5-aDG cells, alpha-DG glycosylation AlphaScreen (IIH6); 0% Pro5, 100% B10-LARGE cell signal | activation, % at 10 µM | actives 0.22% (n = 360,000);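 active means activation of at least 8% versus controls, or a plate z-score of at least 8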;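 further: Pro5 are CHO cells carrying HIG-tagged alpha-DG that lacks glycosylation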
NadD block = blocks S. aureus nicotinate mononucleotide adenylyltransferase; purified NadD enzyme, colorimetric absorbance read-out; actives 0.78% (n = 360,000); inhibition, % at 20 µM; in the data active means inhibition above about 26%
MPTP inh = blocks calcium-induced mitochondrial swelling; isolated mouse mitochondria, Ca2+ swelling absorbance, 30 min; inhibition, % at 10 µM; actives 1.4% (n = 360,000); AID 602449;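 active means inhibition of 50% or more, scaled per plate between neutral and stimulator controls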;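 further: 0% = DMSO wells given calcium and 100% = 1 mM EGTA wells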
TAG inh = triacylglycerol accumulation inhibition | H9c2 cells, Nile Red lipid (TAG) fluorescence; cells loaded with 200 µM oleic acid | inhibition, % at 12.5 µM | actives 0.66% (n = 230,000);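 active means pattern-corrected inhibition of lipid staining of at least 50% with the nuclear-stain viability signal not falling by more than 50%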;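 further: 0% = DMSO wells and 100% = triacsin C control wells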
The depositor's hits bear a star; . = no result given. Rows were chosen to be rich in hits. Some 2.7% of all compounds tested hit in one or more screens of this group.

SMILES	aDG glyco act	NadD block	MPTP inh	TAG inh
CCN(CC)c1ncnc2c1ncn2[C@H]1CN(Cc2ccc3c(c2)OCO3)C[C@@H](CO)O1	0.1	1.7	-1.0	22.4
CC1(C(=O)NS(=O)(=O)c2ccccc2Cl)CCN1C(=O)C/C=C/c1ccccc1 (configuration not stated)	0.1	-3.3	-0.8	10.8
CN(C)c1ncnc2c1ncn2[C@H]1CN(Cc2ccco2)C[C@@H](CO)O1	-0.2	0.1	0.2	7.6
COc1ccc(NC(=O)/C(Cl)=C(/Cl)S(=O)Cc2ccc(Cl)cc2)cn1 (configuration not stated)	-0.6	9.2	-6.2	88.0*
CCOC(=O)Oc1c(OC)cc(C(=O)O[C@@H]2C[C@@H]3CN4CCc5c([nH]c6cc(OC)ccc56)[C@H]4C[C@@H]3[C@H](C(=O)OC)[C@H]2OC)cc1OC	0.0	9.5	1.1	60.2*
CCCCNC(=O)c1nc(-c2ccncc2)oc1-c1ccccc1	-0.1	-1.2	0.0	.
CC(=O)c1ccc(NC(=O)CN2C(=O)/C(=C/C=C/c3ccccc3)SC2=S)cc1	-0.2	35.9*	-0.7	.
COc1ccccc1C(C[N+](=O)[O-])c1c(N)n(C)c(=O)n(C)c1=O (configuration not stated)	0.4	-4.6	2.5	52.5*
CC(C)(C)C1CCC(CN2C(Nc3ccccc3)=NC[C@@H]2Cc2ccccc2)CC1 (some centres not stated)	-0.5	7.8	5.9	113.4*
COc1ccc(S(=O)(=O)c2c(N)n(Cc3ccco3)c3nc4ccccc4nc23)cc1	0.6	34.3*	-6.6	.
CCn1c(C)cc(/C=C2/NC(=O)N(CC(=O)Nc3cccc(C)c3)C2=O)c1C	-0.5	33.4*	1.2	.
COc1cc(/C=N/NC(=O)C(Cc2c[nH]c3ccccc23)NC(=O)OCc2ccccc2)cc([N+](=O)[O-])c1O (configuration not stated)	-0.3	42.2*	4.2	.
CCCCCNC(=O)CCCCn1c(=O)[nH]c2cc(OCC)c(OCC)cc2c1=O	0.3	3.6	-1.2	36.0
O=C(O)c1c(-c2ccc(Cl)cc2)cn2ccccc12	2.3	0.0	-0.9	-10.5
COCc1ccc(C(=O)N2CCCC(Nc3ccc(F)c(F)c3)C2)s1 (configuration not stated)	0.1	3.1	-0.3	-2.5
CCCCc1c(C(=O)O)cc(OC)cc1C(=O)O	0.0	3.2	-1.3	-13.2
Nc1c(S(=O)(=O)c2cccs2)c2nc3ccccc3nc2n1/N=C/c1cccc(O)c1	-0.7	45.3*	-2.5	.
c1ccc(N=Nc2ccc3cccccc2-3)cc1	-0.7	3.3	3.1	96.3*
CC(=O)N1CCN(c2ccc(NCc3ccc(-c4cccc(Cl)c4)o3)cc2)CC1	0.6	-8.0	0.8	-18.0
C#CCOCCOCCOCCNc1nc(N2CCN(C(=O)CCCCCCCCCCNC(=O)[C@H]([C@@H](C)CC)n3cc(CCCCCN)nn3)CC2)nc(N2CCN(C(=O)CCCCCCCCCCNC(=O)[C@H]([C@@H](C)CC)n3cc(CCCCN=C(N)N)nn3)CC2)n1	0.2	48.1*	-15.0	18.6
Cc1cc(C2=NNC(=NC3CC3)SC2)c(C)n1-c1c(C)n(C)n(-c2ccccc2)c1=O	-0.3	0.7	0.9	-13.9
CCCCNc1c(-c2cccc(-c3cc(C(C)=O)cs3)c2)nc2ccc(C)cn12	1.1	5.0	11.2	3.1
N#Cc1c(N)[nH]c2ccc(Sc3ccccc3)cc12	-0.2	-4.8	45.8	54.4*
C#CCOCCOCCOCCNc1nc(N2CCN(C(=O)CCCCCCCCCCNC(=O)[C@H]([C@@H](C)CC)n3cc(CCCCN=C(N)N)nn3)CC2)nc(N2CCN(C(=O)CCCCCCCCCCNC(=O)[C@H](CO)n3cc(CCCCCN)nn3)CC2)n1	-0.6	35.7*	19.9	-35.5
CC1(C(=O)NS(=O)(=O)c2cccc(OC(F)F)c2)CCN1C(=O)C/C=C/c1ccccc1 (configuration not stated)	0.0	-0.8	2.6	-5.3
SMILES	aDG glyco act	NadD block	MPTP inh	TAG inh
COCCNC(=O)C1CCCN(C(=O)c2cc(-c3cccs3)oc2C)CC1 (configuration not stated)	0.2	-0.7	-1.1	-11.2
Cc1ccc2nc(N(CCCN(C)C)C(=O)c3cc(-c4cccs4)nc4ccccc34)sc2c1	0.4	8.0	0.8	54.2*
CCCc1cc(=O)oc2cc(C)c(CN3CCCC3)c(O)c12	-0.2	29.4*	6.9	11.1
O=C(O)CN1C(=O)/C(=C2\C(=O)N(Cc3ccccc3Cl)c3ccccc32)SC1=S	0.0	26.4*	8.0	.
CCSCc1nnc(SCC(=O)Nc2nccs2)n1CC	0.2	-1.2	3.1	15.5
CN(/N=C\c1ccc(O)c(O)c1)c1nc(-c2ccccc2)cc(-c2ccccc2)n1	-0.6	33.3*	7.6	33.6
CC1=NN(c2nc3ccccc3[nH]2)C(=O)C1Cc1ccccc1 (configuration not stated)	0.0	9.2	-1.3	53.5*
CC(=O)Nc1ccc(NC(=S)Nc2ccccc2)cc1	-0.1	0.7	-0.5	-22.2
CC1(C(=O)NS(=O)(=O)c2cccc(Cl)c2)CCN1C(=O)C1(c2ccc(Cl)cc2)CCC1 (configuration not stated)	-0.1	7.0	1.5	4.9
COc1ccc(CNC(=O)c2c(C)oc3c2C(=O)c2ccccc2C3=O)cc1	0.7	-0.8	1.9	101.0*
O=C(O)c1cccc(NC(=S)NC(=O)c2ccncc2)c1	0.3	6.1	-1.3	-22.7
OCCN1CCN(CC/C=C2/c3ccccc3CSc3ccccc32)CC1	0.3	-9.3	-1.7	0.7
CCCCN(C(=O)NCCCCCCNC(=O)N(CCCC)C1CCS(=O)(=O)C1)C1CCS(=O)(=O)C1 (configuration not stated)	0.2	-2.9	2.5	.
O=C(C[C@H]1CC[C@@H](NC(=O)C2CC2)[C@@H](CO)O1)NCc1ccccc1Cl	0.0	.	0.6	.
O=C(CCN1C(=O)/C(=C/C=C/c2ccccc2)SC1=S)Nc1ccccn1	-0.1	37.0*	1.5	12.5
CCOC(=O)CN1N=C(c2ccc(Cl)cc2)CCC1=O	0.0	-2.0	1.9	.
COc1ccc(NC(=O)C2(C)CCN2C(=O)Cc2ccc(Cl)cc2Cl)cc1OC (configuration not stated)	0.5	-2.8	0.4	-10.8
O=C(CCN1C(=O)/C(=C/c2ccccc2Cl)SC1=S)NC1C=CS(=O)(=O)C1 (configuration not stated)	0.0	37.0*	-1.4	.
O=C(N/N=C(\c1ccccc1)c1ccccn1)c1cccc([N+](=O)[O-])c1	-1.2	-4.1	-0.8	54.7*
CC(C)(O)C(=O)NNC(=S)Nc1cccc(C(F)(F)F)c1	0.0	2.3	-2.5	1.9
CO/N=C(/C(=O)N[C@@H]1C(=O)N2C(C(=O)O)=CCS[C@H]12)c1cnc(N)s1	0.1	39.2*	0.4	-20.3
COc1ccc(Cc2nnc(N=Nc3c(O)[nH]c4ccc(Br)cc34)[nH]c2=O)cc1	-0.6	37.6*	3.8	.
CN(Cc1ccc(Cl)s1)C(=O)CN1C(=O)N(C)C2(CCCCC2)C1=O	0.1	-5.4	0.5	-0.9
CC(/C=C1\SC(=S)N(CCC(=O)Nc2ccccc2O)C1=O)=C\c1ccccc1	-0.7	33.7*	0.2	15.0
S=C(Nc1ccc2[nH]ccc2c1)NC1CCCCC1	0.2	2.8	3.8	-9.0
CCCCNC(=S)Nc1cccc(C(C)=O)c1	-0.3	-4.3	1.4	.
S=P(N1CC1)(N1CC1)N1CC1	0.1	-0.8	-0.2	8.8
